NOD2 RIPK2 PPI = NOD2-RIPK2 protein interaction inhibition; inhibition, % at 4.98 µM; AID 624267; CHO BLA complementation NOD2-RIPK2, CCF4 ratio; 0.38% of 360,000 active; O43353; in the data active means inhibition above about 21%
GC-A act = GC-A (human) enzyme activation; P16066; HEK293 GC-A cells, cGMP TR-FRET, EC30 ANP; 0% at EC30 ANP, 100% saturating ANP; activation, % at 10 µM; 0.14% of 370,000 active; in the data active means activation above about 40%
GC-B act = GC-B (human) receptor activation. HEK293-GC-B cells, CNP EC30, cGMP TR-FRET; 0% at EC30 CNP, 100% saturating CNP. 0.11% of 370,000 active. activation, % at 10 µM. P20594;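 active means activation at 10 µM reaching about 35% in either raw or pattern-adjusted values, limit read from the data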
TLR4-MyD88 BLA = inhibitors of human TLR4-MyD88 binding. O00206+Q99836. inhibition, % at 8.4 µM. 0.18% of 200,000 active. HeLa CL3-4 TLR4/MyD88 BLA complementation, FRET ratio; in the data active means inhibition above about 25%
Neddylation inh = inhibitors of human cullin neddylation. inhibition, % at 25 µM. 0.58% of 360,000 active. P61081+Q13564. TR-FRET cullin neddylation, biochemical; in the data active means inhibition above about 36%
TLR9-MyD88 inh = TLR9-MyD88 interaction inhibition; Q9NR96+Q99836; CHO BLA complementation TLR9-MyD88, CCF4 FRET ratio; inhibition, % at 4.98 µM; 0.21% of 340,000 active;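 active means inhibition above the mean over all tested compounds plus 3 SD, cut at about 21% in these data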
TLR9-MyD88 conf = TLR9-MyD88 interaction inhibition, confirmation. CHO TLR9/MyD88 BLA complementation, CCF4 FRET ratio. AID 540250. 51% of 680 active. shares compounds with TLR9-MyD88 inh. inhibition, % at 4.98 µM;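 active means mean inhibition across three repeats above about 21% taken from the earlier screen, limit read from the data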;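 further: blue over green emission ratio reports constitutive TLR9 MyD88 association via BLA complementation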
BLA counter-1 = counter-screen for TLR9-MyD88 inhibitors: non-selective beta-lactamase inhibitors; shares compounds with TLR9-MyD88 inh; inhibition, % at 4.98 µM; 7% of 680 active; CHO-BLA cells, CCF4 FRET ratio, BLA reporter;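 active means mean inhibition above a 50% cutoff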;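 further: counterscreen of TLR9-MyD88 hits on CMV-driven BLA in CHO-K1 cells; higher means less blue over green ratio so more BLA blockade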
TLR9 CHO cytotox = CHO cell toxicity counter-screen for TLR9-MyD88 inhibitors. shares compounds with TLR9-MyD88 inh. TLR9-MyD88 CHO cells cytotoxicity, luminescence. inhibition, % at 4.98 µM. 39% of 680 active; in the data active means inhibition above about 11%
NOD2-RIPK2 conf = confirmation of human NOD2-RIPK2 interaction inhibitors | shares compounds with NOD2 RIPK2 PPI | CHO cells, NOD2-RIPK2 BLA complementation, CCF4 FRET | inhibition, % at 4.98 µM | 70% of 1,200 active | AID 624370;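 active means mean inhibition across replicates above a set limit taken from the earlier primary screen, cut at about 21% in these data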
BLA counter-2 = NOD2-RIPK2 counterscreen BLA reporter activity. shares compounds with NOD2 RIPK2 PPI. CHO BLA reporter, CCF4 FRET ratio. inhibition, % at 4.98 µM. 57% of 1,200 active;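 active means mean inhibition above the low-control mean inhibition plus three low-control SD, cut at about 11% in these data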
Each line names hits and unclear results; the compound was inactive in the other large screens (follow-up assays come after a bar, where shown). Rows were chosen to be rich in hits. Some 1.2% of all compounds tested hit in one or more screens of this group.

CCOC(=O)c1sc(-c2ccc(C(F)(F)F)cc2)nc1O	NOD2 RIPK2 PPI 25, TLR9-MyD88 inh 28 (no result: TLR4-MyD88 BLA) | TLR9-MyD88 conf inactive | BLA counter-1 inactive | TLR9 CHO cytotox inactive | NOD2-RIPK2 conf 65 | BLA counter-2 67
COC(=O)c1c(-c2ccc(N(C)C)cc2)sc2ccc(OC)cc12	NOD2 RIPK2 PPI 38, TLR9-MyD88 inh 28 (no result: TLR4-MyD88 BLA) | TLR9-MyD88 conf 35 | BLA counter-1 inactive | TLR9 CHO cytotox inactive | NOD2-RIPK2 conf 49 | BLA counter-2 66
Cc1ccc(/C=C2\Oc3c(ccc(O)c3CN3CCN(CCO)CC3)C2=O)cc1	NOD2 RIPK2 PPI 28, TLR9-MyD88 inh 22 | TLR9-MyD88 conf inactive | BLA counter-1 inactive | TLR9 CHO cytotox inactive | NOD2-RIPK2 conf 24 | BLA counter-2 28
Cc1cccc(N2C(=O)c3cccc4c(N)ccc(c34)C2=O)c1	NOD2 RIPK2 PPI 35, TLR9-MyD88 inh 32 (no result: TLR4-MyD88 BLA) | TLR9-MyD88 conf inactive | BLA counter-1 inactive | TLR9 CHO cytotox inactive | NOD2-RIPK2 conf 37 | BLA counter-2 44
COc1ccc(OC)c(C=Cc2ccc([N+](=O)[O-])cc2)c1	NOD2 RIPK2 PPI 43, TLR9-MyD88 inh 34 (no result: TLR4-MyD88 BLA) | TLR9-MyD88 conf 26 | BLA counter-1 inactive | TLR9 CHO cytotox inactive | NOD2-RIPK2 conf 46 | BLA counter-2 53
O=C1[C@@H]2[C@@H](CN3CN(c4ccccc4)N=C(c4ccccc4)[C@@]23c2ccccc2)C(=O)N1c1ccccc1	none (no result: TLR4-MyD88 BLA)
CC(C)CCN1C(=O)c2cccc3c(N)ccc(c23)C1=O	NOD2 RIPK2 PPI 70, TLR9-MyD88 inh 55 (no result: TLR4-MyD88 BLA) | TLR9-MyD88 conf 33 | BLA counter-1 inactive | TLR9 CHO cytotox inactive | NOD2-RIPK2 conf 64 | BLA counter-2 70
COc1ccc(F)c(CN2CCCC(CNS(=O)(=O)c3cccc4cccnc34)C2)c1 (configuration not stated)	none (no result: TLR4-MyD88 BLA)
O=Cc1coc([B-](F)(F)F)c1	none (no result: NOD2 RIPK2 PPI, TLR4-MyD88 BLA, Neddylation inh, TLR9-MyD88 inh)
O=C(NCc1ccco1)C1CCN(S(=O)(=O)c2cccc([N+](=O)[O-])c2)CC1	none (no result: TLR4-MyD88 BLA)
CN(C)c1ccc(NC(=O)Nc2cccc3ccccc23)cc1	none
CC(=O)c1ccc(S(=O)(=O)Oc2ccc(C(=O)O)cc2Cl)cc1	none (no result: TLR4-MyD88 BLA)
O=C(NNC1=Nc2ccccc2SC1)c1ccccc1F	none (no result: TLR4-MyD88 BLA)
O=C(C#Cc1ccccc1)c1ccco1	NOD2 RIPK2 PPI 78, TLR9-MyD88 inh 30 (no result: TLR4-MyD88 BLA) | TLR9-MyD88 conf 48 | BLA counter-1 inactive | TLR9 CHO cytotox 97 | NOD2-RIPK2 conf 83 | BLA counter-2 18
Cc1cc(C)n(Cc2ccc(C(=O)NCc3ccco3)o2)n1	none
CCOC(=O)C1=C(C)Nc2sc(C(=O)c3ccc(OC)cc3)c(N)c2C1c1ccc(C(=O)OC)cc1 (configuration not stated)	NOD2 RIPK2 PPI 39, TLR9-MyD88 inh 44 | TLR9-MyD88 conf inactive | BLA counter-1 inactive | TLR9 CHO cytotox inactive | NOD2-RIPK2 conf inactive | BLA counter-2 20
COc1cccc(C(=O)N[C@H](C(=O)N2CCC[C@H]2C(=O)NCCc2ccccc2Cl)c2ccccc2)c1	none (no result: NOD2 RIPK2 PPI, TLR4-MyD88 BLA, Neddylation inh, TLR9-MyD88 inh)
CCN(CC)c1ccc(/C=C/C(=O)C2C(=O)C=C(C)OC2=O)cc1 (configuration not stated)	NOD2 RIPK2 PPI 23, TLR9-MyD88 inh 21 | TLR9-MyD88 conf 36 | BLA counter-1 inactive | TLR9 CHO cytotox 11 | NOD2-RIPK2 conf 28 | BLA counter-2 47
COc1cc2oc3cc(C#Cc4ccc(N)cc4)ccc3c(=O)c2cc1OC	NOD2 RIPK2 PPI 26, TLR9-MyD88 inh 38 (no result: TLR4-MyD88 BLA) | TLR9-MyD88 conf 40 | BLA counter-1 inactive | TLR9 CHO cytotox inactive | NOD2-RIPK2 conf 54 | BLA counter-2 58
Cc1cc2nc(/C=C/c3nc4cc(C)c(C)cc4[nH]3)[nH]c2cc1C	NOD2 RIPK2 PPI 25, TLR9-MyD88 inh 40 (not shown: TLR4-MyD88 BLA, Neddylation inh) | TLR9-MyD88 conf 30 | BLA counter-1 inactive | TLR9 CHO cytotox inactive | NOD2-RIPK2 conf 32 | BLA counter-2 43
Nc1ccc(C#Cc2ccc3c(=O)c4ccccc4oc3c2)cc1	NOD2 RIPK2 PPI 67, TLR9-MyD88 inh 74 (no result: TLR4-MyD88 BLA) | TLR9-MyD88 conf 64 | BLA counter-1 70 | TLR9 CHO cytotox inactive | NOD2-RIPK2 conf 78 | BLA counter-2 84
Nc1ccn([C@@H]2O[C@H](C(=O)N[C@H](Cc3ccccc3)C(=O)N3CCN(CCO)CC3)[C@@H](O)[C@H]2O)c(=O)n1	none (no result: NOD2 RIPK2 PPI, TLR4-MyD88 BLA, Neddylation inh, TLR9-MyD88 inh)
CCN(CC)c1ccc(C(=C2C=CC(=[N+](CC)CC)C=C2)c2ccccc2)cc1	NOD2 RIPK2 PPI 41, GC-B act 39, TLR9-MyD88 inh 53 (no result: TLR4-MyD88 BLA) | TLR9-MyD88 conf 83 | BLA counter-1 inactive | TLR9 CHO cytotox 101 | NOD2-RIPK2 conf 32 | BLA counter-2 22
CN(C)c1cccc(C(=O)n2cc(C(=O)c3cc(F)ccc3O)cn2)c1	none (not shown: Neddylation inh)
COc1ccc(/C=N/Nc2ccc([N+](=O)[O-])cc2)cc1O	NOD2 RIPK2 PPI 28, TLR9-MyD88 inh 37 (no result: TLR4-MyD88 BLA) | TLR9-MyD88 conf 28 | BLA counter-1 inactive | TLR9 CHO cytotox inactive | NOD2-RIPK2 conf 43 | BLA counter-2 47
